# PolyA inh: yeast polyadenylation inhibition; AID 1875; hit rate 0.02% among 300,000; activity score, % at 12 µM; S. cerevisiae SKY197-pL101 polyadenylation reporter, beta-gal luminescence; efflux-impaired pdr1/pdr3 knockout yeast; score 100 = 6 SD above DMSO;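 active = lowest replicate activity score at least 50, where 100 means six control SD above control mean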;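 also: yeast exposed to compound for 9 h at 30 °C; higher score means more reporter readthrough which indicates perturbed polyadenylation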
# NALP3 yeast inh: blocks the NALP3 inflammasome reconstituted in yeast; Yeast reconstituted NLRP3/ASC/caspase-1, beta-gal luminescence, 24 h; inhibition, % at 10 µM; hit rate 0.39% among 330,000; AID 2825;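 active = inhibition of 50% or more; inactive = inhibition below 50%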;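 also: plate controls were induced DMSO wells for no effect and uninduced yeast grown without galactose for full effect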
# SUMO Mot1 rescue: blocks SUMOylation pathway, rescuing yeast Mot1-301 growth; S. cerevisiae Mot1-301 growth rescue, ATP luminescence, 38.5C; percent above DMSO median, 100 means doubled; growth rescue, % at 18.8 µM; AID 2716; hit rate 1% among 320,000;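 active = every valid replicate shows activation above 250% relative to neutral control wells; inactive = the rest, any valid replicate at or below 250%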;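 also: OY570 slx delta 5 strain wells were the positive control but not used for scaling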
# NALP1 yeast inh: blocks the NALP1 inflammasome reconstituted in yeast | S. cerevisiae NALP1/ASC/caspase-1 growth, X-gal OD620, 72 h | hit rate 0.61% among 280,000 | inhibition, % at 10 µM; in the data active = inhibition mostly above about 24%, no sharp cut-off; inactive = mostly below about 32%
# Yeast Mot1 SUMO: SUMO pathway inhibitors in yeast Mot1-301 growth | shares compounds with SUMO Mot1 rescue | S. cerevisiae Mot1-301 galactose growth, ATP luminescence, 24 h; -100 = growth of slx-deleted rescue strain | growth activity, percent, % at 42 µM | 2,300 tested, under 10 active | AID 493004;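 active = Signal drops as the depositor expects, and the fitted half-maximal dose is no more than ten times the top valid tested dose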;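 also: more negative values mean stronger growth rescue toward the control strain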
# * marks the source's active call; other numbers are inactive results; . = not tested or not shown; + = active, no number; [ ] = dose if it differs, or a comment. Shown are actives, neighbours in structure and some others; about 1.8% of the full set was active somewhere.
SMILES,PolyA inh,NALP3 yeast inh,SUMO Mot1 rescue,NALP1 yeast inh,others
N#Cc1cn(CCCOc2ccccc2)c2ccccc12,-14,-18,-5,2,
CN(C)S(=O)(=O)c1cccc(NC(=O)COc2nc3ccccc3nc2N2CCOCC2)c1,-1,1,524*,25,Yeast Mot1 SUMO=0
CC(C)c1ccc2c(c1)CCC1C(C)(CN)CCCC21C (stereo unspecified),16,.,617*,11,Yeast Mot1 SUMO=-2
COCCCn1c2nc3ccccc3nc2c2c(=O)n(Cc3ccccc3Cl)cnc21,6,8,1,14,
COc1ccc(C(C[N+](=O)[O-])C2(c3ccc(OC)c(OC)c3)C(=O)c3ccccc3C2=O)cc1 (stereo unspecified),-15,.,71,104*,
Cc1n[nH]c(=O)c2c(NC(=O)COC(=O)Cc3ccc(Cl)cc3Cl)oc(C)c12,-4,25,535*,.,Yeast Mot1 SUMO=0[21 µM]
Cc1ccc(-n2nc(C)c3c(C)c(CCC(=O)NC(C)c4ccccc4)c(C)nc32)cc1 (stereo unspecified),8,14,3,39*,
O=[N+]([O-])c1ccc(Oc2ncccn2)cc1,14,1,137,.,
Cc1ccc(NC(=O)c2ccc(-n3cccn3)c([N+](=O)[O-])c2)cc1,5,20,-4,6,
Cc1nn(C)c(Cl)c1CN1CCN(CCC(C)C)C(CCO)C1 (stereo unspecified),6,6,+,2,Yeast Mot1 SUMO=0
COC(=O)C1=C(C)NC(C)=C(C(=O)OC)C1c1ccc(-c2cccc([N+](=O)[O-])c2)o1,1,23,-1,27,
O=C(Nc1nc(-c2ccc(Cl)cc2Cl)cs1)C1CCCO1 (stereo unspecified),-6,19,3,18,
CC(=O)Nc1ccc(CN2CCCC(CO)(Cc3cccc(Cl)c3)C2)cc1 (stereo unspecified),23,6,+,.,Yeast Mot1 SUMO=0
COc1ccc(NC(=O)CCS(=O)(=O)c2ccccc2)c(OC)c1,-12,21,-9,20,
COc1ccc(CN(C)C(=O)c2sccc2-c2ccccc2)c(OC)c1,-10,11,485*,8,Yeast Mot1 SUMO=0
O=C(COC(=O)C1CC2CCCC(C1)C2=O)Nc1ccc(F)c(Cl)c1 (stereo unspecified),.,-41,0,.,
CCc1ccc(NC(=S)N(Cc2cccnc2)Cc2ccco2)cc1,.,13,.,3,
CC1(C)C(=O)Nc2ccccc2N1C(=O)CN1C(=O)c2ccccc2C1=O,-1,3,12,-10,
Cc1ccc(-c2ccc(/C=N/n3cnnc3)o2)cc1,3,15,505*,39*,Yeast Mot1 SUMO=-1
COc1ccccc1CNc1ncnc2nc[nH]c12,6,5,671*,28,Yeast Mot1 SUMO=0
CCOc1ccc(C(=O)NCc2ccncc2)cc1OCC,10,2,-8,20,
O=C(CN1CCN(Cc2ccc(F)cc2)CC1)NCc1ccccc1,1,14,651*,14,Yeast Mot1 SUMO=0
Cc1nn(CC(=O)Nc2ccccn2)c(C)c1[N+](=O)[O-],1,-13,424*,15,Yeast Mot1 SUMO=0
O=C(NC1CCCCC1)N(Cc1cc2cc3c(cc2[nH]c1=O)OCCO3)C1CCCCC1,-4,5,828*,14,Yeast Mot1 SUMO=0
O=C(/C=C/N1CCOCC1)c1coc2ccccc12,13,-2,425*,10,Yeast Mot1 SUMO=-1
SMILES,PolyA inh,NALP3 yeast inh,SUMO Mot1 rescue,NALP1 yeast inh,others
Cc1ccc(N=c2ssnc2Cl)cc1,-4,18,471*,8,Yeast Mot1 SUMO=-1
O=C(Nc1ccccc1Br)C1CCN(C(=O)Cc2ccccc2)CC1,5,26,352,1,
Cc1cccc(NS(=O)(=O)c2ccc(C(=O)NCC3CCCO3)cc2)c1C (stereo unspecified),-13,15,2,0,
COc1cc(/C=C2\NC(=S)N(C)C2=O)ccc1OCc1ccccc1F,-5,14,17,-14,
FC(F)Oc1ccc(NC(=S)NCc2nc3ccccc3[nH]2)cc1,-11,0,-16,5,
CC(=O)N(/N=C1\Sc2ccccc2C1=O)c1ccc(C)cc1C,-4,44,-14,1,
CC(C)=CC(=O)N1CCCC(N2CCN(c3ccc(F)cc3)CC2)C1 (stereo unspecified),0,13,+,13,Yeast Mot1 SUMO=-1
COc1ccc(NC(=O)C2=C(C)NC(=S)NC2c2ccc(O)c(OC)c2)cc1 (stereo unspecified),2,5,11,-11,
Fc1ccc2nc(C3CCN(Cc4nc(CC5CC5)no4)CC3)[nH]c2c1,-12,3,460*,8,Yeast Mot1 SUMO=0
O=C(CCNC(=O)c1ccccc1)Nc1cccnc1,4,-4,455*,3,Yeast Mot1 SUMO=1
CC(C)CCNC(=S)Nc1ccccn1,-20,29,-29,19,
O=C(CSc1nc(O)cc(=O)n1-c1ccccc1)NC1CCCCC1,12,5,584*,43,Yeast Mot1 SUMO=0
O=C(COC(=O)CNC(=O)c1ccc(F)cc1)NC1CCCc2ccccc21 (stereo unspecified),.,13,806,.,
CC(=O)Nc1ccc(S(=O)(=O)Nc2cccc(-c3ccc4nncn4n3)c2)cc1,1,6,528*,-1,Yeast Mot1 SUMO=0
Cc1ccc(C(=O)N/C(=C\c2cccs2)C(=O)NCCc2c[nH]c3ccccc23)cc1,6,5,494*,22,Yeast Mot1 SUMO=0
COCCCn1c2nc3ccccc3nc2c2c(=O)n(Cc3ccc(Cl)cc3)cnc21,-4,-1,425*,-15,Yeast Mot1 SUMO=0
COc1cc(/C=C(\C#N)c2nc3ccc(C)cc3[nH]2)c([N+](=O)[O-])cc1OC,-14,6,3,7,
CCOc1ccc(NC(=O)COc2ccc(OC)cc2)cc1,-3,32,-14,1,
COCCCN1C(=O)C(=O)/C(=C(/O)c2ccc(OC)cc2)C1c1ccc(O)c(OC)c1 (stereo unspecified),11,4,10,5,
CCC1(c2ccccc2)NC(=O)N(CC(=O)N(C)CC(=O)Nc2ccc(F)c(F)c2F)C1=O (stereo unspecified),5,20,609*,.,Yeast Mot1 SUMO=1
COC(=O)C1CCN(C(=O)c2ccc3nc(-c4cccc(OC)c4)oc3c2)CC1,9,15,-7,13,
c1ccc(C(c2nnnn2C2CCCC2)N2CCCCCC2)nc1 (stereo unspecified),0,1,0,1,
O=[N+]([O-])c1nn(-c2ccc(Cl)cc2)n(O)c1=NCc1ccccc1Cl,-19,-4,+,-1,Yeast Mot1 SUMO=-1
NC(=S)N/N=C/c1cccc(O)c1O,-14,22,630*,13,Yeast Mot1 SUMO=0
CCOC(=O)c1ccc(CSC(=N)N)o1,-13,-10,-2,-6,
Cc1ccc(NC(=O)Cn2cnc3c(cnn3C(C)(C)C)c2=O)cc1,4,13,-10,19,
COc1ccc(CN2CCCC(CO)(Cc3cccc(Cl)c3)C2)cc1OC (stereo unspecified),11,26,-13,11,
CC(C)NCC(O)Cn1c2c(c3ccccc31)CCc1c-2cnn1-c1ccccc1 (stereo unspecified),14,21,638,22*,
Cc1ccc(-c2ccc(/C=N/n3cnnc3)o2)cc1Cl,-21,26,20,10,
